Our source for the outcome and AC50 values is PubChem BioAssay (EPA / NIEHS).

Activity calls are given as the source filed them. How the source made its calls: active means hit-call score of the fitted dose curve at least 0.9, where 1 is the maximum; inactive means score below 0.9.

Read-out in assay [1]: Monokine induced gamma interferon (MIG), CXCL9 (gene 4283)
Kind of assay: BSK_hDFCGF_MIG: BioMAP Diversity Plus: hDFCGF Assay for Monokine induced gamma interferon (MIG) Biomarker Activity (AID 2283063). The note with it: primary human foreskin fibroblasts; actives raise or lower the signal. Summed up: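 Human primary foreskin fibroblasts in the hDFCGF system, exposed to test chemical for 24 h; MIG measured by ELISA. Bidirectional curve fitting against DMSO negative control as activity baseline.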

Read-out in assay [2]: Vascular cell adhesion molecule 1 (VCAM1), VCAM1 (gene 7412)
As to the kind of experiment: BSK_hDFCGF_VCAM1: BioMAP Diversity Plus: hDFCGF Assay for Vascular cell adhesion molecule 1 (VCAM1) Biomarker Activity (AID 2283065).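 On AC50: VCAM-1 protein level quantified by ELISA after 24 h chemical exposure.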 The note with it: primary human foreskin fibroblasts; actives raise or lower the signal. The procedure, abridged: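 ELISA readout of VCAM-1 on human dermal fibroblast primary cultures, 24 h after chemical exposure. Gain or loss of signal fitted in both directions against DMSO baseline.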

Read-out in assay [3]: Plasminogen activator inhibitor-1 (PAI1), SERPINE1 (gene 5054)
As to the kind of experiment: BSK_hDFCGF_PAI1: BioMAP Diversity Plus: hDFCGF Assay for Plasminogen activator inhibitor-1 (PAI1) Biomarker Activity (AID 2283066). The note with it: primary human foreskin fibroblasts; actives raise or lower the signal. The procedure, abridged: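 Human skin fibroblast cultures receive chemical for 24 h before PAI-1 is measured by ELISA; signal changes are fitted bidirectionally against DMSO-treated wells.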

Read-out in assay [4]: Intercellular Adhesion Molecule 1 (ICAM1), ICAM1 (gene 3383)
Kind of assay: BSK_KF3CT_ICAM1: BioMAP Diversity Plus: KF3CT Assay for Intercellular Adhesion Molecule 1 (ICAM1) Biomarker Activity (AID 2283067). Particulars: primary human keratinocytes with fibroblasts; actives raise or lower the signal. The procedure, abridged:
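Cell-surface ICAM-1 was measured by ELISA 24 h after dosing primary human skin keratinocytes co-cultured with fibroblasts. Parallel SRB staining tracked overt cytotoxicity. Gain or loss of signal was fitted relative to DMSO.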

Read-out in assay [5]: Interferon-gamma inducible Protein 10 (IP10), CXCL10 (gene 3627)
Kind of assay: BSK_KF3CT_IP10: BioMAP Diversity Plus: KF3CT Assay for Interferon-gamma inducible Protein 10 (IP10) Biomarker Activity (AID 2283068). Particulars: primary human keratinocytes with fibroblasts; actives raise or lower the signal. Summed up:
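Signal is secreted/surface IP-10 by ELISA in a human primary skin co-culture of keratinocytes and foreskin fibroblasts, taken 24 h post-dosing; DMSO served as negative control.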

Assay [6] can be described thus: BSK_KF3CT_SRB: Viability Assessment in the BioMAP Diversity Plus: KF3CT Assay (AID 2283069).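 Further: read 24 h after compound addition.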 The note with it: primary human keratinocytes with fibroblasts. The procedure, abridged:
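Overt cytotoxicity is assessed as total protein by sulforhodamine B staining in parallel human skin co-cultures at 24 h after dosing. DMSO serves as negative control and baseline.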

Read-out in assay [7]: Interleukin-1 alpha (IL1a), IL1A (gene 3552)
As to the kind of experiment: BSK_KF3CT_IL1a: BioMAP Diversity Plus: KF3CT Assay for Interleukin-1 alpha (IL1a) Biomarker Activity (AID 2283070). Particulars: primary human keratinocytes with fibroblasts; actives raise or lower the signal. Summed up:
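Readout is IL-1a level by ELISA, compared bidirectionally with DMSO as baseline. Cells: human keratinocytes co-cultured with foreskin fibroblasts, harvested 24 h post-dose.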

Read-out in assay [8]: TIMP metallopeptidase inhibitor 2 (TIMP2), TIMP2 (gene 7077)
As to the kind of experiment: BSK_KF3CT_TIMP2: BioMAP Diversity Plus: KF3CT Assay for TIMP metallopeptidase inhibitor 2 (TIMP2) Biomarker Activity (AID 2283071). The note with it: primary human keratinocytes with fibroblasts; actives raise or lower the signal. Summed up: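 Measurements come from ELISA detection of TIMP-2 at 24 hours in a dosed human keratinocyte and foreskin fibroblast co-culture. DMSO serves as negative control and baseline.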

Read-out in assay [9]: Transforming growth factor beta 1 (TGFb1), TGFB1 (gene 7040)
As to the kind of experiment: BSK_KF3CT_TGFb1: BioMAP Diversity Plus: KF3CT Assay for Transforming growth factor beta 1 (TGFb1) Biomarker Activity (AID 2283072). The note with it: primary human keratinocytes with fibroblasts; actives raise or lower the signal. Summed up:
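TGF-b1 ELISA on a 24 h dosed co-culture of human keratinocytes and foreskin fibroblasts; cytotoxicity tracked in parallel cultures by SRB staining.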

Read-out in assay [10]: C-C motif chemokine 2 (Homo sapiens) (UniProt P13500)
As to the kind of experiment: BSK_KF3CT_MCP1: BioMAP Diversity Plus: KF3CT Assay for Monocyte Chemoattractant Protein 1 (MCP1/CCL2) Biomarker Activity (AID 2283073). The note with it: primary human keratinocytes with fibroblasts; actives raise or lower the signal. Summed up: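 ELISA read-out of MCP-1, 24 h post-dose, in primary human skin keratinocytes co-cultured with fibroblasts. Parallel SRB staining monitors cytotoxicity; changes fitted both directions relative to DMSO.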

Read-out in assay [11]: Matrix Metallopeptidase 9 (MMP9), MMP9 (gene 4318)
Kind of assay: BSK_KF3CT_MMP9: BioMAP Diversity Plus: KF3CT Assay for Matrix Metallopeptidase 9 (MMP9) Biomarker Activity (AID 2283074).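 Further: MMP9 protein level quantified by ELISA in the co-culture.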 Particulars: primary human keratinocytes with fibroblasts; actives raise or lower the signal. Summed up: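 Values come from bidirectional fitting relative to DMSO of MMP-9 levels, which were measured by ELISA. Measurements were taken 24 h after chemical dosing of a keratinocyte and foreskin fibroblast co-culture.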

Read-out in assay [12]: urokinase plasminogen activator (uPA), PLAU (gene 5328)
As to the kind of experiment: BSK_KF3CT_uPA: BioMAP Diversity Plus: KF3CT Assay for urokinase plasminogen activator (uPA) Biomarker Activity (AID 2283075). Particulars: primary human keratinocytes with fibroblasts; actives raise or lower the signal. The procedure, abridged:
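Values derive from bidirectional fitting against DMSO controls. Keratinocyte/foreskin fibroblast co-cultures received chemical; 24 h later uPA was detected by ELISA, with SRB total-protein staining in parallel wells for overt cytotoxicity.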

Read-out in another assay: CD40, CD40 (gene 958)
Kind of assay: BSK_LPS_CD40: BioMAP Diversity Plus: LPS Assay for CD40 Biomarker Activity (AID 2283076). The note with it: primary human HUVEC with PBMC; actives raise or lower the signal. Summed up:
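In the LPS system of human endothelial cells with peripheral blood mononuclear cells, CD40 levels were read by ELISA 24 h post-treatment. Signal changes in either direction were fitted against the DMSO baseline, with parallel SRB protein staining.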

Read-out in assay [13]: E-selectin (Homo sapiens) (UniProt P16581)
Kind of assay: BSK_LPS_Eselectin: BioMAP Diversity Plus: LPS Assay for Eselectin Biomarker Activity (AID 2283077). Particulars: primary human HUVEC with PBMC; actives raise or lower the signal. Summed up: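 E-selectin ELISA on LPS-stimulated endothelial cell/PBMC co-cultures, read 24 h post-treatment; gains and losses fitted against DMSO. Parallel SRB staining (0.1% SRB after 10% TCA fixation, 560 nm) flags overt cytotoxicity.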

Read-out in assay [14]: Interleukin-8 (IL8), CXCL8 (gene 3576)
As to the kind of experiment: BSK_LPS_IL8: BioMAP Diversity Plus: LPS Assay for Interleukin-8 (IL8) Biomarker Activity (AID 2283078). Particulars: primary human HUVEC with PBMC; actives raise or lower the signal. The procedure, abridged: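 ELISA read-out of IL-8 after 24 h chemical treatment of LPS-activated endothelial/PBMC human primary co-cultures. Changes either up or down relative to DMSO; overt cytotoxicity checked by sulforhodamine B staining in parallel wells.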

Assay [15] can be described thus: BSK_LPS_SRB: Viability Assessment in the BioMAP Diversity Plus: LPS Assay (AID 2283079).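 Further: total protein by sulforhodamine B absorbance as a cytotoxicity measure; measured one day after compound addition.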 The note with it: primary human HUVEC with PBMC. The procedure, abridged:
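SRB viability endpoint: cells fixed with 10% TCA, stained with 0.1% SRB, read at 560 nm, 24 h post-dose. HUVEC/PBMC co-culture; signal change in either direction scored relative to DMSO.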

Read-out in assay [16]: Interleukin-1 alpha (IL1a), IL1A (gene 3552)
As to the kind of experiment: BSK_LPS_IL1a: BioMAP Diversity Plus: LPS Assay for Interleukin-1 alpha (IL1a) Biomarker Activity (AID 2283080). Particulars: primary human HUVEC with PBMC; actives raise or lower the signal. Summed up: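 Readout is IL-1a level by ELISA, 24 h post-dose, fitted as gain or loss relative to DMSO. System: LPS-activated human primary co-culture of vascular endothelium and peripheral blood mononuclear cells, with parallel SRB total-protein cytotoxicity.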

Read-out in assay [17]: Monocyte Chemoattractant Protein-1 (MCP1), CCL2 (gene 6347)
Kind of assay: BSK_LPS_MCP1: BioMAP Diversity Plus: LPS Assay for Monocyte Chemoattractant Protein-1 (MCP1) Biomarker Activity (AID 2283081).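 On AC50: secreted MCP-1 protein quantified by ELISA in culture supernatant.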 Particulars: primary human HUVEC with PBMC; actives raise or lower the signal. The procedure, abridged:
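Secreted MCP-1 read by ELISA at 24 h post-dosing in an LPS-activated co-culture of endothelial cells with peripheral blood mononuclear cells. Fits run in both directions, DMSO as baseline; parallel SRB staining tracks overt cytotoxicity.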

Read-out in assay [18]: Matrix Metallopeptidase 1 (MMP1), MMP1 (gene 4312)
Kind of assay: BSK_hDFCGF_MMP1: BioMAP Diversity Plus: hDFCGF Assay for Matrix Metallopeptidase 1 (MMP1) Biomarker Activity (AID 2283064). Particulars: primary human foreskin fibroblasts; actives raise or lower the signal. Summed up: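 Human foreskin fibroblasts exposed to chemical for 24 h; MMP1 detected by ELISA, with DMSO as baseline for bidirectional fitting.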

Assay [19] is described as follows: BSK_LPS_PGE2: BioMAP Diversity Plus: LPS Assay for Prostaglandin E2 (PGE2) Biomarker Activity (AID 2283082). Particulars: primary human HUVEC with PBMC; actives raise or lower the signal. Summed up:
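Primary human endothelial cells and blood mononuclear cells, co-cultured with LPS, receive test chemical; PGE2 ELISA follows at 24 h, with SRB-stained parallel cultures flagging cytotoxicity.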

Chain of E-selectin (Homo sapiens) (P16581 whole entry, looked up): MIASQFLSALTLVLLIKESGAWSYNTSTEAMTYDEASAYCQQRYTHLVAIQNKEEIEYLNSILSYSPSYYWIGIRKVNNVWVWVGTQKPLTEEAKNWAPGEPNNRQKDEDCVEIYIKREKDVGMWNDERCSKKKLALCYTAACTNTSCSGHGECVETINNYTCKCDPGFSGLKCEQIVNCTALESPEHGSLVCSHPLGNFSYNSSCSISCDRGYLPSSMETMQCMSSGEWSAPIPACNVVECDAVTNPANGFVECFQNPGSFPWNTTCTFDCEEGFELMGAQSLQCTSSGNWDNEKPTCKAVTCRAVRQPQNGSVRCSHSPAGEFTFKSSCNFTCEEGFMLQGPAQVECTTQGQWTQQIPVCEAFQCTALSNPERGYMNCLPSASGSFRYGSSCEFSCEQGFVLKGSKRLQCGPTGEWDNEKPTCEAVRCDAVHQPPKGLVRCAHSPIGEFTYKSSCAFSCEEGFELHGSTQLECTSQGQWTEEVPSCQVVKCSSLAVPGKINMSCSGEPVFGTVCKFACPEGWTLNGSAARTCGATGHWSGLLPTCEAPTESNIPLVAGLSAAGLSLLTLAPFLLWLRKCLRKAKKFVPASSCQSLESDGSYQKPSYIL

As for `Clc1cc(Cl)c(-c2c(Cl)c(Cl)cc(Cl)c2Cl)cc1Cl`, the outcome in [1], in assay [4], in assay [14], in [15] and in [17] was inactive. The concentration at half-maximal activity (AC50) is 14.5 µM (active) in assay [2]; 2.94 µM (active) in assay [3]; 15.5 µM (active) in assay [5]; 13.7 µM (active) in assay [6]; 2.95 µM (active) in assay [7]; 6.63 µM (active) in assay [8]. For the same compound, the concentration at half-maximal activity (AC50) was 4.16 µM (active) in [9]; 10 µM (active) in assay [10]; 8.51 µM (active) in [11]; 10 µM (active) in assay [12]; 10 µM (active) with CD40, CD40 (gene 958); 8.81 µM (active) in assay [13]. The AC50 in [16] is 12.5 µM (active).

`CC(C=O)Cc1ccc(C(C)(C)C)cc1` (configuration not stated): the outcome in [1], in assay [2], in [4], in assay [5], in assay [6] and in assay [7] was inactive. Moreover, the result in [9], in [10], in assay [14] and in assay [17] was inactive. In addition, the half-maximal activity concentration (AC50) in assay [3] is 27.4 µM (active); in assay [8] it was 32.4 µM (active); in assay [11], 36.7 µM (active); in assay [12], 31 µM (active); with CD40, CD40 (gene 958) it was 27.2 µM (active); in assay [13] it was 31.4 µM (active). Besides, the concentration at half-maximal activity (AC50) in [15] is 32.6 µM (active); in assay [16] it was 35.8 µM (active).

`CCCCCC(C=O)=Cc1ccccc1`: the outcome in assay [1], in [3], in assay [9] and in [14] was inactive. Besides, the concentration at half-maximal activity (AC50) in assay [2] was 20 µM (active); in assay [4], 33.1 µM (active); in assay [5] it was 30.4 µM (active); in [6], 36.5 µM (active); in [7], 20 µM (active); in assay [8], 30 µM (active). Moreover, the AC50 was 28.8 µM (active) in [10]; 34.5 µM (active) in [11]; 35.9 µM (active) in [12]; 33.3 µM (active) with CD40, CD40 (gene 958); 31.1 µM (active) in assay [13]; 32.8 µM (active) in assay [15]. The AC50 in assay [16] was 34.3 µM (active); in assay [17] it was 32.9 µM (active).

On to `c1ccc(CCc2ccccc2)cc1`, for which the result in assay [1], in assay [4] and in assay [17] was inactive. Further, the AC50 in [2] was 30.9 µM (active); in assay [3], 31.1 µM (active); in [5], 30 µM (active); in assay [6] it was 28.5 µM (active); in [7] it was 25.2 µM (active); in assay [8], 13.4 µM (active). For the same compound, the AC50 in assay [9] was 12.8 µM (active); in [10], 20 µM (active); in assay [11], 28.5 µM (active); in assay [12], 20 µM (active); in the assay with CD40, CD40 (gene 958), 30.9 µM (active); in assay [13] it was 31.9 µM (active). For the same compound, the AC50 in assay [14] is 20 µM (active); in assay [15] it was 36.4 µM (active); in [16] it was 32.7 µM (active).

Regarding `COc1ccc(CCN2CCC(Nc3nc4ccccc4n3Cc3ccc(F)cc3)CC2)cc1`, the result in assay [1], in assay [18], in assay [2], in assay [4], in assay [5] and in assay [6] was inactive. For the same compound, the outcome in assay [7] is “inactive”; in assay [8], “inactive”; in assay [9], “inactive”; in [10] it was “inactive”; in assay [12], “inactive”; with CD40, CD40 (gene 958), “inactive”. The result in assay [13], in assay [14], in [16], in assay [17] and in assay [19] was inactive. Besides, the AC50 in assay [3] was 7.58 µM (active); in assay [11], 5 µM (active); in [15], 5 µM (active).

In general, AC50 refers to the midpoint of the concentration-response curve, whichever way the signal moves.
